Test [1] can be described thus: HepG2 liver cancer cell viability effects, profiling panel, resazurin fluorescence, 24 h, PK04 Diversity Set (AID 1172). Also: test concentration not given here. As to conditions: higher = more signal.
Test [2] can be described thus: basal S. cerevisiae growth modulation, no modifier, primary screen, OD600, strain BY4716, 24 h, basal condition (AID 1173). The following applies: OD600, 24 h, higher = more signal, called active from +8 up or from −8 down.
Test [3] is described as follows: MM1S myeloma cell viability, profiling panel, resazurin fluorescence, basal, 24 h, PK04 Diversity Set (AID 1174).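 Also: MM1S multiple myeloma cell line; test concentration not given here.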 As to conditions: higher = more signal, called active from +8 up or from −8 down. Background: Resazurin is reduced to fluorescent resorufin, in cell work by metabolically active cells.
Test [4] concerns the target Dihydroorotate dehydrogenase (quinone), mitochondrial (Plasmodium falciparum (isolate 3D7)) (UniProt Q08210). Kind of test: PfDHODH enzyme inhibitors, primary screen, biochemical, C-terminal His tag, absorbance 600 nm (AID 1175).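 Also: recombinant parasite enzyme with a five histidine tag at its C terminus; test concentration not given here.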 The following applies: DCIP absorbance 600 nm, higher = more signal, called active from +8 up or from −8 down.
Test [5] in a line: P. aeruginosa biofilm formation inhibitors, primary screen, strain PAO1, LB-PBS medium, absorbance 600 nm (AID 1176). Also: test concentration not given here. As to conditions: P. aeruginosa PAO1 growth/biofilm, A600, 12 h; higher = more signal.
Test [6] in a line: S. cerevisiae RM11-1a growth modifiers, primary screen, strain RM11-1a, OD600, basal, 24 h (AID 1177).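 Also: cultures grown under basal conditions with no added stressor; test concentration not given here.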 As to conditions: OD600, 24 h, higher = more signal, called active from +8 up or from −8 down.
The nature of test [7]: E. coli acrAB mutant growth effects, primary screen, E. coli filamentation inducers, strain DRC39, OD650, 24 h (AID 1178).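 Also: growth measured as culture turbidity by optical density at 650 nm; test concentration not given here.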 The following applies: higher = more signal, called active from +8 up or from −8 down.
Test [8] is described as follows: E. coli acrAB mutant growth effects, primary screen, E. coli filamentation inducers, strain DRC39, OD650, 48 h (AID 1179).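 Also: screen aims at cell division blockers that make cells filament.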 The following applies: E. coli DRC39 delta-acrAB growth, higher = more signal, called active from +8 up or from −8 down.
A short description of test [9]: RPMI8226 myeloma cell viability, profiling panel, resazurin fluorescence, basal, 24 h, PK04 Diversity Set (AID 1180).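 Also: RPMI8826 multiple myeloma cell line at 5000 cells per well; test concentration not given here.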 As to conditions: higher = more signal.
In test [10] the target is E3 ubiquitin-protein ligase XIAP (Homo sapiens) (UniProt P98170). Kind of test: XIAP binders, primary screen, biophysical, small-molecule microarray, fluorescence 635 nm (AID 1181).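 Also: score merges 667 nm emission and signal to noise over triplicate slides.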 As to conditions: small-molecule microarray binding, higher = more signal.

The record followed here is PubChem BioAssay.

Calls of active or inactive are those of the source. Unless noted, no rule for the calls is given here.

Chain of E3 ubiquitin-protein ligase XIAP (Homo sapiens) (P98170 whole entry, looked up): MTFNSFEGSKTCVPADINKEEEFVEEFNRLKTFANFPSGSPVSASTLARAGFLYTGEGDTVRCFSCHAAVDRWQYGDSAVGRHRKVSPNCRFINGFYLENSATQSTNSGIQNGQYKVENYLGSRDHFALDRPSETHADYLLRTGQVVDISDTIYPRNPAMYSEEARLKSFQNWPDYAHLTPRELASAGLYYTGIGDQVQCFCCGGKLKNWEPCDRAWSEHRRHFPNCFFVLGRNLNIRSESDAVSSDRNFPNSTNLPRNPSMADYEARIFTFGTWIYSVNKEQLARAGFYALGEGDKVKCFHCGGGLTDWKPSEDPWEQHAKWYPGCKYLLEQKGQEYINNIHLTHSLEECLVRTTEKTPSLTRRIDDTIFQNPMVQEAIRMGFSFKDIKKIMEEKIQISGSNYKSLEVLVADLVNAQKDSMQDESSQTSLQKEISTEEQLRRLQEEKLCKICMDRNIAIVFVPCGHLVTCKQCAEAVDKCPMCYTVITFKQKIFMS
Chain of Dihydroorotate dehydrogenase (quinone), mitochondrial (Plasmodium falciparum (isolate 3D7)) (Q08210 whole entry, looked up): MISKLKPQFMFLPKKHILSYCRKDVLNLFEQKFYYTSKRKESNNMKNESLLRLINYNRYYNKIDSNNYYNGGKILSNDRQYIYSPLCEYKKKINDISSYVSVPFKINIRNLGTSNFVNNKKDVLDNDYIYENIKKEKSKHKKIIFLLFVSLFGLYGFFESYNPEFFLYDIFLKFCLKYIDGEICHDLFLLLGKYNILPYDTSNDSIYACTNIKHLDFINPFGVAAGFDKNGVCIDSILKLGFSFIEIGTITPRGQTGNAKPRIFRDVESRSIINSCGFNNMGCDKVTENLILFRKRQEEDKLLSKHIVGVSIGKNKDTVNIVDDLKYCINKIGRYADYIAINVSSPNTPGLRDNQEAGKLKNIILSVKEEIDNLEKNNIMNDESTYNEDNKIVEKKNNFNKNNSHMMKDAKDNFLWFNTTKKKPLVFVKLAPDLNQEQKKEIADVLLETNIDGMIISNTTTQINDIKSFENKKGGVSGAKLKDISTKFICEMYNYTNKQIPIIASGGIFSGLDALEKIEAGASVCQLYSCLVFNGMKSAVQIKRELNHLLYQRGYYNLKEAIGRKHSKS

For the molecule `O=C1NC(=O)C2C1C=CC(C(O)C(c1ccccc1)c1ccccc1)N2Nc1ccccn1` (stereo not given), the z-score in [1] is -0.187; in test [2], -0.639 (inactive); in [3], -0.408 (inactive); in test [5], 0.916 (inactive); in test [6] it was 0.419 (inactive); in test [7], -0.156 (inactive). In addition, the z-score in [8] was -0.284 (inactive); in test [9], 0.261. Also, the composite z-score is 1.72 (inactive) in [4] and 0.417 in test [10].

As for `[N-]=[N+]=NCc1ccccc1C[C@]1(C(=O)N2CCCCC2)COC(c2ccc(OCCCO)cc2)=N1`, the z-score in test [1] was 0.894; in test [2] it was -0.749 (inactive); in test [3], -0.0967 (inactive); in test [5], 0.0405 (inactive); in test [6], 2.36 (inactive); in [7] it was 1.4 (inactive). Further, the z-score in test [8] is 0.815 (inactive); in [9], 0.791. Also, the values for the composite z-score in [4] and in [10] were -0.0119 (inactive) and -0.0604, respectively.

With `CCCCN1CC=CC23O[C@@H]4/C=C\CCCOC(=O)C4[C@H]2C(=O)N(CCCCCCO)[C@@H]3C1=O` (stereo not given in full), the z-score is 0.646 in test [1]; -0.556 (inactive) in test [2]; 1.21 (inactive) in [3]; 0.454 (inactive) in test [5]; -0.874 (inactive) in test [6]; 0.564 (inactive) in [7]. Moreover, the z-score in test [8] is 0.924 (inactive); in test [9], 0.983. For the same molecule, the values for the composite z-score in test [4] and in test [10] were -1.97 (inactive) and -0.159, respectively.

In the case of `CC(C)(C)OC(=O)CC[C@@]1(C(=O)N2CCOCC2)N=C(c2ccc(OCCCO)cc2)O[C@@H]1c1ccccc1CN=[N+]=[N-]`, the z-score in test [1] is -0.538; in [2], -0.295 (inactive); in test [3], -0.383 (inactive); in test [5], 0.342 (inactive); in [6], -0.423 (inactive); in test [7] it was -0.294 (inactive). The z-score is -0.0909 (inactive) in test [8] and -0.365 in [9]. For the same molecule, the composite z-score in test [4] is -0.405 (inactive); in test [10], 0.0345.

Take `CO[C@H]1O[C@H](CO)[C@@H](OC(=O)CCc2ccccc2)[C@@H]2OC(=O)[C@@H](Cc3ccc4ccccc4c3)C/C=C/C[C@H](Cc3ccc4ccccc4c3)C(=O)O[C@@H]12`: the z-score in test [1] is -0.826; in [2], -0.998 (inactive); in test [3] it was -0.333 (inactive); in test [5] it was -0.0558 (inactive); in [6] it was -1.11 (inactive); in [7] it was 0.552 (inactive). In addition, the values for the z-score in test [8] and in test [9] were 0.9 (inactive) and -0.591, respectively. For the same molecule, the composite z-score in test [4] was -1.32 (inactive); in test [10] it was 0.0302.

Regarding `CCCCCN1CC=CC23O[C@@H]4/C=C\CCCOC(=O)C4[C@H]2C(=O)N(CCCCCO)[C@@H]3C1=O` (stereo not given in full), the z-score was 0.809 in test [1]; -1.17 (inactive) in test [2]; 1.33 (inactive) in [3]; 0.0962 (inactive) in [5]; -1.08 (inactive) in test [6]; 0.279 (inactive) in test [7]. Moreover, the z-score in test [8] is -0.0568 (inactive); in test [9], 1.33. Further, the composite z-score in test [4] was -0.869 (inactive); in test [10], 0.165.

For `COC(=O)C[C@H]1O[C@]2(C(=O)N(C)c3ccccc32)[C@@H](C)[C@@H]1[Si](C)(C)c1ccccc1`, the z-score is 1.45 in [1]; -2.07 (inactive) in [2]; 0.317 (inactive) in [3]; -1.24 (inactive) in test [5]; -0.136 (inactive) in [6]; 0.709 (inactive) in [7]. Moreover, the values for the z-score in [8] and in [9] were -0.106 (inactive) and 1.22, respectively. Also, the composite z-score in test [4] was -0.343 (inactive); in [10], 0.135.

As for `CC1C2C(CCCO)=CC(C3C(=O)N(C)C(=O)C23)N1Cc1cccc(OC(F)(F)F)c1` (stereo not given), the z-score in test [1] is -1.25; in test [2], -2.02 (inactive); in [3], -0.244 (inactive); in test [5], -0.0099 (inactive); in [6], 0.481 (inactive); in [7] it was 0.224 (inactive). The z-score in [8] was -0.0843 (inactive); in [9], -0.278. The composite z-score was 0.131 (inactive) in test [4] and 0.245 in test [10].

For the molecule `COC(=O)[C@@]1(Cc2ccccc2)[C@H]2c3cc(C(=O)N(C)C)n(Cc4nc5ccccc5[nH]4)c3C[C@H]2CN1C(=O)c1ccccc1`, the z-score in test [1] was 1.17; in [2] it was -0.541 (inactive); in test [3], -0.204 (inactive); in [5], 0.92 (inactive); in test [6], -0.706 (inactive); in test [7] it was 1.04 (inactive). The z-score in test [8] is 0.0023 (inactive); in test [9], -0.139. Further, the composite z-score in test [4] is -0.862 (inactive); in test [10], 0.0747.

Regarding `CC(C)N1C(=O)[C@@]2(Cc3ccccc31)c1ccccc1C(=O)N(Cc1ccccc1)[C@H]2c1ccc(CO)cc1`, the z-score is -0.147 in test [1]; 2.07 (inactive) in test [2]; 0.144 (inactive) in test [3]; 0.338 (inactive) in [5]; 1.69 (inactive) in [6]; 0.367 (inactive) in [7]. Besides, the z-score was -0.665 (inactive) in [8] and 0.0769 in [9]. Also, the values for the composite z-score in [4] and in test [10] were -19.1 (active) and -0.337, respectively.
